# Experimental data published in PubChem BioAssay AID434970 (Sanford-Burnham Center for Chemical Genomics, 2010).
# The campaign covered roughly 11,000 compounds. About 310 (2.8%) were called active. Rule as the data show it: active = activity change below about -85%; inactive = the rest. Many of the other results were omitted from the sample, so actives are more common in it than they were.
# Tested on: intestinal alkaline phosphatase [Mus musculus]
# Test: mouse intestinal phosphatase enzyme activation – biochemical, luminescence, single concentration, confirmation (AID 434970)
# Settings: purified mouse IAP, CDP-Star luminescence, 30 min, at 10 µM; activation factor: measured here: IAP activation factor, stronger effect = higher value; activity change, negative = activation: stronger effect = lower value
SMILES,activation factor,"activity change, negative = activation"
O=C(Nc1cc(Cl)cc(Cl)c1)N1CCCC1,1.62,-62.2% (inactive)
COc1ccc2[nH]c3c(c2c1)CCN1C(=O)C(CC(=O)NCCN2CCOCC2)C[C@H](C(=O)N2CCOCC2)[C@@]31CCC1CCCC1 (some centres undefined),1.04,-4.1% (inactive)
COc1ccccc1[C@H]1C(c2ccccc2)=NN(c2ccccc2)[C@@H]1CO,1.99,-99.2% (active)
O=C1CN(c2ccccc2F)C(=O)CN1c1ccccc1F,1.01,-1.1% (inactive)
COc1ccc(NC(=O)Nc2ccc3c(c2)C(=O)N([C@H](C)CO)C[C@H](C)[C@@H](CN(C)C(=O)Nc2ccccc2)O3)cc1,1.59,-59.5% (inactive)
COc1ccc(NC(=O)Nc2ccccc2)cc1S(=O)(=O)N1CCCCC1,2.87,-187% (active)
Cc1ccc(NC(=O)C2CCN(S(=O)(=O)c3ccc(N4CCCC4=O)cc3)CC2)cc1Cl,1.79,-79.3% (inactive)
S=C(NCCN(C1CCCCC1)C1CCCC1)Nc1cccc(Cl)c1,1.69,-68.5% (inactive)
CC(C)Oc1cccc(C(=O)Nc2ccc(N3CCN(S(C)(=O)=O)CC3)cc2)c1,1.1,-10.2% (inactive)
C=C(C)c1cccc(C(C)(C)NC(=O)NC(c2ccccc2)c2ccc(OC)cc2)c1 (centres undefined),4.59,-359% (active)
COc1cccc(NC(=O)NC2CCN(Cc3nnnn3Cc3ccc4c(c3)OCO4)CC2)c1,1.58,-58.1% (inactive)
CN(CC(=O)NC(c1ccccc1)c1ccccc1)Cc1nc2ccccc2c(=O)[nH]1,2.71,-171% (active)
CCOc1ccc(OCCCN(C)C)cc1,0.976,2.4% (inactive)
Cc1ccc(-c2nnn(CC(=O)N3CCCc4ccccc43)n2)cc1,1.06,-6.35% (inactive)
COc1ccc(C2CC(c3cccc(Cl)c3)=NN2c2ccc(S(N)(=O)=O)cc2)cc1 (centres undefined),1.79,-78.7% (inactive)
CCCn1c(Cc2ccccc2)nnc1SCC(=O)N1CCOCC1,0.955,4.5% (inactive)
OCCCn1c(-c2ccccc2)n[nH]c1=S,1.02,-1.9% (inactive)
CCOC(=O)C1=CN(Cc2ccco2)S(=O)(=O)NC1c1cccc(OC)c1 (centres undefined),0.986,1.35% (inactive)
O=C(CSc1ncccn1)NCc1ccccc1,1.02,-2% (inactive)
Cc1ccccc1C1C(C#N)=C2N=C(N)c3c(sc4c3CCCCC4)N2C2=C1C(=O)CCC2 (centres undefined),0.831,16.9% (inactive)
COc1ccc(OC)c(S(=O)(=O)N2CCC(C(=O)Nc3cccc(C(F)(F)F)c3)CC2)c1,1.61,-60.9% (inactive)

SMILES,activation factor,"activity change, negative = activation"
Cc1ccc(NC(=O)CCn2nc(C)cc2C)cc1,1.12,-11.6% (inactive)
O=C(Nc1cccc(F)c1)Nc1cccc(Cl)c1,2.11,-111% (active)
CCOC(=O)c1ccc(NC(=O)c2ccc3c(c2)OCO3)cc1,0.959,4.1% (inactive)
FC(F)Sc1ccc(NC(=S)NC2CCCC2)cc1,1.23,-22.6% (inactive)
Cc1ccc(NC(=O)Nc2ccccc2F)cc1S(=O)(=O)N1CCOCC1,1.52,-51.6% (inactive)
COc1ccc(CN2CCC(n3nccc3NC(=O)CCc3ccccc3)CC2)c(C)c1C,1.6,-60% (inactive)
O/N=C1/CC/C(=N\O)c2nn(-c3ccccc3)nc21,0.893,10.7% (inactive)
CCN(CC)S(=O)(=O)c1ccc(NC(=O)Cn2c(=O)sc3ccccc32)cc1,1.31,-30.9% (inactive)
CC(C)(C)N(NC(=O)Nc1ccc(Cl)c(Cl)c1)C(=O)c1ccccc1,3.95,-295% (active)
COC(=O)c1ccc(NC(=O)Nc2ccc(C)cc2)cc1,2.15,-115% (active)
O=C(Nc1ccc(F)c(Cl)c1)Nc1csc2ccccc12,2.15,-115% (active)
COc1ccc2[nH]c3c(c2c1)CCN1C(=O)C(CC(=O)NCc2cccc(C(F)(F)F)c2)C[C@H](C(=O)N2CCOCC2)[C@@]31C (some centres undefined),1.08,-8.45% (inactive)
O=C(CN(Cc1ccccc1F)C(=O)Cn1nnc(-c2cccs2)n1)NC1CCCCC1,1.22,-22.1% (inactive)
CC(C)Oc1ccc(/C=N/NC(=O)C(CSCc2ccccc2)NC(=O)c2ccc([N+](=O)[O-])cc2)cc1 (centres undefined),0.941,5.95% (inactive)
CSCC[C@H](N)C(=O)NC[C@H]1O[C@@H](n2cnc3c(N)ncnc32)[C@H](O)[C@@H]1O,0.994,0.55% (inactive)
Cc1ccccc1N(CC(=O)N1CCN(c2ccccc2)CC1)S(C)(=O)=O,0.932,6.8% (inactive)
Cc1ccccc1OCC(=O)OC(C)CN1CCN(C)CC1 (centres undefined),0.998,0.2% (inactive)
COc1cccc(C(=O)OCC(=O)Nc2ccccc2N2CCOCC2)c1,0.909,9.1% (inactive)
CCN(CC)C(=O)CSc1nc(-c2cccs2)cc(-c2cccs2)c1C#N,0.778,22.2% (inactive)
S=C(Nc1ccc(Oc2ccccc2)cc1)NC1CCCC1,1.5,-49.8% (inactive)
O=C(c1ccc(Cn2c(=O)[nH]c3ccccc3c2=O)cc1)N1CCN(c2ccc(F)cc2)CC1,1,0.05% (inactive)
